Measurements reported in PubChem BioAssay AID488969 (Vanderbilt High Throughput Screening Facility, 2010).
Whole data set: some 110,000 compounds, median “z-score” near -0.1, cut for the highest 2% near 2. The entries come from a sample that favours the highest values as a whole. Calls of active or inactive are those of the source.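 Rule for the calls: active = z-score in the third read window above 3 or below -3; inactive = the rest.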

biological target: Metabotropic glutamate receptor 8 (Rattus norvegicus) (UniProt P70579); assay: mGluR8 Gi/Go-coupled signaling modulation – cell-based, rat, thallium flux, HTS, primary screen (AID 488969); conditions: HEK293 rat mGluR8, GIRK (G protein-gated inwardly rectifying potassium channel) thallium flux, FluoZin2; at 10 µM; stronger effect = higher value; submaximal glutamate (EC20) added with thallium
Sequence (P70579 whole entry, looked up): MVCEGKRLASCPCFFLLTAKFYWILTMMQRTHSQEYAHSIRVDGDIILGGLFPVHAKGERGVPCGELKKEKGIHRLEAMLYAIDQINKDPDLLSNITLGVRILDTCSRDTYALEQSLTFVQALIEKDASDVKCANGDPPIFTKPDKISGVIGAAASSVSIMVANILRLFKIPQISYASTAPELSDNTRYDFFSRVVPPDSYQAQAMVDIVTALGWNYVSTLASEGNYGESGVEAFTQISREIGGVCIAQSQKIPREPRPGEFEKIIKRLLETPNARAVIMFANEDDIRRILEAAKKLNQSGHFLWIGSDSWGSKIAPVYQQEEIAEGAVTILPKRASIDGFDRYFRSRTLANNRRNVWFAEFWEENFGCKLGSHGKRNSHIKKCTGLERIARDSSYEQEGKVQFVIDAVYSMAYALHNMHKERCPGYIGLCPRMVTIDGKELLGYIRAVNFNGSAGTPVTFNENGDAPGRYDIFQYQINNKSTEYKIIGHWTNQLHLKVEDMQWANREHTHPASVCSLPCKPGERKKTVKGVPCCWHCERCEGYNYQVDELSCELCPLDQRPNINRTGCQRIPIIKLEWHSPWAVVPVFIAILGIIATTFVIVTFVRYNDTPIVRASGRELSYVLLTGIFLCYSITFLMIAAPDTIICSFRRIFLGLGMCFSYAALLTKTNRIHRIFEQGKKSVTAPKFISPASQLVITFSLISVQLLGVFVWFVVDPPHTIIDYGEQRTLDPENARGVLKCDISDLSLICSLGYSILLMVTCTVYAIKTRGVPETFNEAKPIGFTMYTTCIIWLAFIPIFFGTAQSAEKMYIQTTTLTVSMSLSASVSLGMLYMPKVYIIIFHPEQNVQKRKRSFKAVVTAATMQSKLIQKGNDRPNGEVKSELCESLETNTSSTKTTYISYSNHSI

SMILES	z-score
O=C(NCCCc1ccccc1)Nc1cccc(Cl)c1	2.01
CCC(=O)NC(=S)Nc1ccc(NC(=O)COc2ccc(Cl)cc2Cl)cc1	-0.124
CCCCn1c(N)c(-c2nc3ccccc3s2)c2c([N+](=O)[O-])nn(C)c(=O)c21	1.31
CCCc1ccc(OCC(=O)NNC(=S)NC(=O)c2ccco2)cc1	5.78 (active)
CCOc1ccc(N2CC(C(=O)Nc3ccccc3OC)CC2=O)cc1 (configuration not stated)	1.1
CCn1c(SCc2nc(-c3ccccc3)no2)nnc1-c1ccco1	-0.421
CCCc1cc(=O)[nH]c(SCCOC(=O)c2ccccc2)n1	-0.349
CCOC(=O)C1C(=O)OC2(CCCCC2)C1C(=O)OCC (configuration not stated)	0.124
COC(=O)Cn1c(=NC(=O)c2ccc(OC)cc2)sc2cc(OC)ccc21	-0.189
O=C(N/N=C/c1c[nH]c2ccccc12)C1CC1(c1ccccc1)c1ccccc1 (configuration not stated)	-0.618
Cc1cccc(N2CCN(C(=O)Cn3nc(Cc4ccncc4)c4ccccc4c3=O)CC2)c1C	-0.488
COC(=O)/C(=C/c1cccnc1)NC(=O)c1ccccc1	-0.0328
O=C(Nc1nnc(C2CC2)o1)c1ccc(S(=O)(=O)N2CCCc3ccccc32)cc1	1.85
O=S1(=O)CC(NCc2ccccc2)C(Nc2ccccc2)C1 (configuration not stated)	2.43
O=C(Nc1ccccc1)C1=C(O)CC(c2ccc(Cl)cc2)N2CCN=C12 (configuration not stated)	-0.724
CC(C(=O)Nc1sc2c(c1C(=O)NCC1CCCO1)CCC2)N1C(=O)c2ccccc2C1=O (configuration not stated)	-1
COc1ccc(C(CCNCc2ccccc2F)c2ccc(F)cc2)cc1 (configuration not stated)	3.61 (active)
NC1=NC2(CCCCC2)N(c2cccc(Cl)c2)C(N)=N1	0.453
CCC(C)c1ccc(NC(=S)Nc2ccc(OC)cc2)cc1 (configuration not stated)	0.436
Cc1cccc(OCC(=O)Nc2ccccc2C(=O)N2CCOCC2)c1	-0.0499
O=C(CSc1nnc(Cc2cc(=O)[nH]c(=O)[nH]2)n1-c1ccccc1)NCC1CCCO1 (configuration not stated)	0.18
Cc1cc(C)cc(NC(=O)Cn2cc3c(n2)CCCCC3)c1	5.95 (active)
COc1cc(OC)cc(C(=O)N[C@H](C(=O)N2CCc3ccccc32)C(C)C)c1	-0.177

SMILES	z-score
COc1ccc(NC(=O)c2cccc(F)c2)cc1Cl	-0.393
O=C(NCCN1CCN(Cc2ccccc2)CC1)c1cc2c(=O)[nH]c3ccccc3c2s1	2.15
Cc1ccc(C)c(N2CCN(S(=O)(=O)c3c(C)noc3/C=C/N(C)C)CC2)c1	-0.559
Cc1ccc(C2C(/C=C3/SC(=S)NC3=O)=C(c3cccs3)Oc3ccccc32)cc1 (configuration not stated)	2.55
Nc1nnnn1/N=C/c1ccc(N2CCCCC2)c([N+](=O)[O-])c1	1.18
COc1ccc(Oc2nc(C(F)(F)F)nc3ccccc23)cc1	-0.576
O=C(CCC(=O)c1ccc(F)cc1)Nc1ccccc1Cl	0.266
CC(C)CCN1C(=O)CCC1(C)C(=O)NC1CCCCCCC1 (configuration not stated)	-0.383
CN(C)c1ccc(/C=C/C(=O)c2ccccc2)cc1[N+](=O)[O-]	-0.207
Cc1ccccc1NC(=S)NC(=O)c1cncc(Br)c1	6.92 (active)
CCCN(CC1CC1)C(=O)COC(=O)c1[nH]c(C)c(C(=O)OCC)c1C	-0.372
N#Cc1c(/N=C/c2cc3ccccc3s2)sc2c1CCC2	-0.0332
CCOc1ccccc1Oc1c(C)oc2c(CN3CCN(CCO)CC3)c(O)ccc2c1=O	-0.395
O=C(COc1ccccc1F)N1c2ccccc2CCc2ccccc21	-0.375
COc1ccc(S(=O)(=O)N2CCC(c3cc(-c4cccc5ccccc45)n[nH]3)CC2)cc1	2.15
Cc1c(NC(=O)C(=O)/C=C(\O)c2ccc(Cl)cc2)c(=O)n(-c2ccccc2)n1C	2.16
CCc1cc(C(=O)NNC(=S)Nc2cc(C)ccc2C)cs1	6.35 (active)
CCOC(=O)Cc1nnc(Nc2cccc(C)c2)c2ccccc12	-0.988
COCC(=O)Nc1sc2c(c1C(=O)OC)CCC(C)C2 (configuration not stated)	-0.444
COc1ccc(N=Cc2cc3c(cc2O)OC(N)=C(C#N)C3c2ccccc2)cc1 (configuration not stated)	-1.18
Cc1cccc(-n2ncc3c(NCCCO)ncnc32)c1	0.607
O=C(c1ccccc1)c1ccc(OCC(O)CN2CCCCC2)cc1 (configuration not stated)	2.13
CCN(c1nc(C)cc(OC)n1)S(=O)(=O)c1ccccc1	-0.243

SMILES	z-score
O=c1c2ccccc2ncn1CCCOc1ccccc1[N+](=O)[O-]	-0.198
C=CCn1c(SCC(=O)NCCc2ccccc2)nnc1C(C)NC(=O)c1cccs1 (configuration not stated)	0.0814
O=C(CCC1CCCC1)N1CCN(C(=O)c2ccco2)CC1	2.43
Cc1cc(C(=O)NC(C)c2ccncc2)cs1 (configuration not stated)	2.05
Cc1cc(C)c2c(N=NN3CCCCC3)[nH]nc2n1	-0.0999
COc1ccc(Cn2c(O)cc(=O)[nH]c2=O)cc1	0.277
Cc1ccc(-c2csc3ncnc(-n4nnc5ccccc54)c23)cc1C	-0.0158
CC1CCCN(C(=O)CSc2nnc3n(C4CCCC4)c(=O)c4ccccc4n23)C1 (configuration not stated)	-0.217
NC(=S)N=Nc1c(O)n(Cc2ccccc2)c2ccccc12	0.17
S=C(Nc1ccccc1)Nc1ccc(Cl)cc1Cl	1.43
Cc1ccc2cc(S(=O)(=O)NCCCC(=O)O)ccc2c1	-0.0725
O=C1/C(=C\c2ccc(-c3ccccc3Cl)o2)SC(=S)N1CC1CCCO1 (configuration not stated)	0.755
Cc1ccc(NC(=S)NNc2ncc(C(F)(F)F)cc2Cl)c(C)c1	2.04
CCC(=O)Nc1nnc(C)s1	0.946
CC(=O)c1c(N2CCCC2)[nH]c(-c2ccccc2)nc1=S	14.8 (active)
CCCn1c(Nc2ccccc2)nc2ccccc21	-0.0673
O=C(NCC1CCCO1)c1ccc2c(=O)n(CC3CCCO3)c(=S)[nH]c2c1 (configuration not stated)	0.352
CCOC(=O)c1c(N)nn(C(=O)CC)c1-c1ccccc1	-0.667
Cc1c(NC(=O)C(C)OC(=O)c2sc3ccccc3c2Cl)c(=O)n(-c2ccccc2)n1C (configuration not stated)	-0.273
Cc1nc(-c2ccccc2)sc1-c1n[nH]c(=S)n1C	0.154
CC(C)n1c2ccccc2c2cc([N+](=O)[O-])ccc21	-0.11
COc1ccc(S(=O)(=O)N(C)CC(=O)NCc2ccco2)cc1	-0.29
Cc1c(C(N)=O)sc2ncn(CC(=O)OC(C)C)c(=O)c12	0.619

SMILES	z-score
O=C(Nc1cccc(NC(=O)c2cccs2)c1)c1ccco1	-0.313
NC(=O)c1ccccc1OCC(=O)NC12CC3CC(CC(C3)C1)C2	-0.0638
Fc1c(F)c(F)c(N=Cc2ccc3ncccc3c2)c(F)c1F	0.201
CCn1c(SCC(=O)NCCc2ccc(Cl)cc2)nnc1-c1cccs1	-0.84
CC1Cc2nc(SCC(=O)N3CCN(c4ccccc4)CC3)n(CCc3ccccc3)c(=O)c2S1 (configuration not stated)	-1.13
Cc1ccc(S(=O)(=O)N(CCC(=O)O)Cc2ccc(Cl)cc2)cc1	-0.125
COc1ccc(-c2cc(C(F)(F)F)c(C#N)c(SCC(=O)Nc3nc(C)co3)n2)cc1	-0.185
COc1ccc(-c2nnnn2C)cc1S(=O)(=O)NCCc1ccccc1	1.29
O=C(O)CCCN1C(=O)C2C3CCC(O3)C2C1=O (configuration not stated)	-0.35
O=c1oc2ccccc2cc1-c1csc(NN=C2CCCCC2)n1	-0.185
Cc1ccc2c(c1)c1c(n2CC(O)CNC(C)(C)C)CCCC1 (configuration not stated)	2.4
CC(=O)Nc1cccc(C(=O)OC(C(=O)c2ccc(C)cc2)c2ccccc2)c1 (configuration not stated)	0.508
C[C@H](C(=O)C=[N+]=[N-])N1C(=O)c2ccccc2C1=O	-0.275
CCN1CCN(c2ccc(NC(=O)CCc3c(C)nc4c(-c5ccccc5)c(C)nn4c3C)cc2)CC1	3.06 (active)
O=C(NC(=S)Nc1ccccc1)c1cc(-c2ccccc2)nc2ccccc12	9.35 (active)
O=C(CCN1C(=O)C2CC=C(Cl)CC2C1=O)NCc1ccco1 (configuration not stated)	-0.187
CCc1ccc(N2C(=O)C(Cl)=C(N3CCOCC3)C2=O)cc1	-0.428
CC(C)C(=O)Nc1ccnc(-c2cccnc2)n1	-0.0191
O=C(COc1ccc(Cl)cc1Cl)Nc1ccccn1	1.52
CC1(C)CC(=O)C2=C(C1)OC(N)=C(C#N)C2c1cn(-c2ccccc2)nc1-c1ccc(F)cc1 (configuration not stated)	-0.436
O=C(O)Cn1c(SCc2cccc3ccccc23)nc2ccccc21	1.11
COc1ccccc1C(=O)Nc1ccc(S(=O)(=O)N2CCc3ccccc32)cc1	0.187
Cc1cc(C)cc(-n2c(SC(C)C(=O)NCc3ccc4c(c3)OCO4)nc3ccccc3c2=O)c1 (configuration not stated)	-0.19

SMILES	z-score
CC1CCC2(CC1)NC(=S)N(c1ccccc1)N2 (configuration not stated)	0.323
O=C(NNC(=S)Nc1ccccc1)c1cccc(Br)c1	3.98 (active)
CCCCNC(=S)N/N=C/C1=CCC2CC1C2(C)C (configuration not stated)	1.99
S=C(NCc1ccccc1)NCc1ccc2c(c1)OCO2	1.86
Cc1cc(-c2nn(-c3ccccc3)cc2/C=C2\SC(N)=NC2=O)ccc1OC(C)C	-0.0568
CCOC(=O)c1c(C)[nH]c(C(=O)/C(C#N)=C/c2ccc(OC(F)F)c(OC)c2)c1C	-0.315
CC1CCc2nn(CC(=O)N3CCc4ccccc43)cc2C1 (configuration not stated)	0.16
O=C(N/N=C\c1ccc(Cl)s1)c1cccs1	8.64 (active)
COc1ccc(/C(N)=N/OC(=O)Oc2ccccc2)cc1OC	-0.183
Cn1c(SCc2ccc(Br)cc2)nnc1-c1ccncc1	-0.143
COc1cccc(C2=NOC(C(=O)Nc3ccccc3SC)C2)c1 (configuration not stated)	-0.115
CCOC(=O)Cc1csc(NC(=S)NC(=O)c2ccc([N+](=O)[O-])cc2)n1	1.72
COc1ccc(-c2c[n+]3c4n2CCCCC4=C(c2ccccc2)C3)cc1	2.82
CCCCCCc1cc2cc(C(=O)NCc3ccccc3)c(=N)oc2cc1O	0.891
CC(=O)c1cccc(NC(=S)NC2CC2)c1	-0.023
Fc1ccc(-c2cc(-c3nnc4n3CCCCC4)c3ccccc3n2)cc1	-0.316
CCn1nnc(NC(=O)COc2ccc(C3CCCCC3)cc2)n1	2.13
COc1ccc(NC2=CC(c3ccc(OC)c(OC)c3)N(c3ccc(OC)cc3)C2=O)cc1 (configuration not stated)	-0.044
CCN=C1SC(C(=O)Nc2cccc(C)c2)CC(=O)N1CC (configuration not stated)	-0.145
CCCCNC(=O)CSc1nc2ccccc2c(=O)n1Cc1ccc2c(c1)OCO2	0.908
